# Values without a mark were called inactive. The source made the active and inactive calls. Calls follow the shape of the dose curve; as a rule, active = well fitted activation curve with a large enough effect; inconclusive = small, poorly fitted or top-dose-only effect; inactive = no such curve, though single readings can be large or run the other way.
# Assay: Counterscreen for Identifying a Potential Treatment of Ataxia-Telangiectasia: Hit Validation; as to activation: 0% is about no effect
# Settings: cell-free AlphaLISA/AlphaScreen artifact counterscreen, PBS only, no cells; series mostly up to 76.9 µM; activation: at the top concentration
# Description: NIH Chemical Genomics Center [NCGC]
# NIH Molecular Libraries Probe Centers Network [MLPCN]
# Assay Submitter (PI): Wei Zheng and Yosef Shiloh
# Ataxia-telangiectasia (A-T) is a devastating and progressive disease for which, there is no cure. Although A-T is a multisystem disease, it is stereotyped characterized by its neurological symptoms such as truncal ataxia, due to cerebellar cortical degeneration of the Purkinje and granule cells. Other symptoms of A-T are telangiectasias (dilated blood vessels), primary immunodeficiency, marked sensitivity to ionizing radiation (IR), chromosomal instability and predisposition to cancer.
# The underlying genetic cause of A-T is null mutations in the ATM (A-T mutated) gene. ATM is a nuclear serine/threonine kinase that functions as a master regulator of the cellular responses to double strand breaks (DSBs) in the DNA. Upon activation by DSBs, ATM phosphorylates a plethora of downstream targets, including KAP-1 on […]. KAP-1 phosphorylation occurs shortly in response to DSBs and mediates global chromatin relaxation, which facilitates DSB repair. To screen for small molecules that will compensate for the loss of ATM in cells derived from A-T patients, we monitored KAP-1 phosphorylation as a readout for ATM-like activity using an AlphaLISA assay.
# 3. Library compounds, 23 nl, 76.7 - 0.61uM dilution series final concentration
# 4. Incubation, 60 min, 37C, 5% CO2, 95% humidity
# 6. Incubation, 30 min, 37C, 5% CO2, 95% humidity
# 7. Reagent, 1 ul, Premixed detection reagents and lysis buffer
# 8. Reagent, 1 ul, 0.6% Antifoam A
# 9. Incubation, 6 hr, 25C, 95% humidity
# 10. Readout, EnVision, EnVision plate reader. AlphaScreen 1536-well protocol
# PBS was dispensed into medium-binding white solid-bottom tissue culture treated Kalypsys plates with a Multidrop dispenser. Detection reagent and lysis buffer was 3.75nM Rab-a-pKAP1 antibody bound to 75 ng/ul AlphaScreen SA donor bead, 3.75 nM Biot-M-a-KAP1 antibody bound to AlphaLISA protein A acceptor bead, 0.5x protease inhibitor cocktail and 0.25x PerkinElmer lysis buffer. EnVision protocol for 1536-well AlphaScreen read (30ms excitation, 100ms read), about 10 min/plate. This assay is similar to the primary screen but is without cells. It aims to identify artifacts of the assay platform and unspecific hits.
# Potency is read from the fitted curve at half-maximal effect.
SMILES,activation [%],Potency
O=C1Nc2ccccc2C1Cc1nc2ccccc2c(=O)n1-c1ccccc1 (stereo not given),-12.3,–
CCN(CC)S(=O)(=O)c1ccc(C(=O)NC2CN3CCC2CC3)cc1 (stereo not given),-5.26,–
CCN(CC)S(=O)(=O)c1cccc(N=Nc2c(O)n(CC)c(=S)n(CC)c2=O)c1,-12.3,–
CCCCC(=O)N/N=C/c1c(O)n(CCC2=CCCCC2)c(=O)[nH]c1=O,-8.2,–
CCCCn1c(O)c(C(=O)/C=C/c2c[nH]c3ccccc23)c(=O)[nH]c1=O,-9.23,–
O=C(c1cccnc1)C1CCCN(Cc2nc(-c3cnccn3)no2)C1 (stereo not given),-21.5,–
CC(=O)OC1CC[C@]2(C#N)[C@H]3CC[C@]4(C)[C@H](C5C=CC(=O)O5)CCC4(O)C3CCC2(O)C1 (stereo not given in full),4.51,–
Cc1ccc(C)c(NP(=O)(Oc2ccccc2)Oc2ccccc2)c1,-6.77,–
C/C=C/c1ccc2c(c1)OCO2,-4.92,–
CCc1ccc(N2C(=O)NC(=O)/C(=C\C=C\c3ccco3)C2=O)cc1,-6.15,–
CC1(C)C[C@H]2C=C(C=O)[C@]3(C=O)C[C@]3(C)[C@H]2C1,-6.15,–
Cc1cc(O)c2c(c1)C(=O)C13C(=C2O)C(=O)[C@H]2[C@@H](O)[C@@H]1[C@H]1[C@H](O)[C@@H]3C(=O)C3=C(O)c4c(O)cc(C)cc4C(=O)C312 (stereo not given in full),–,7.33 µM (active)
Cc1nc2ccccc2c(=O)n1-c1ccc(F)cc1F,2.46,–
Cc1cccc(N2C(=O)NC(=O)/C(=C\C=C\c3ccco3)C2=O)c1,-38.5,–
CN1CCCC(C(O)(c2ccccc2)c2ccccc2)C1 (stereo not given),-26.9,–
COC(=O)C1=C(c2ccc(OCc3ccccc3)cc2)C[C@@H]2CC[C@H]1N2C(=O)NCc1cccc(C(F)(F)F)c1,17.7,–
CCN1C(=O)N(CC)C(=O)C2(Cc3ccccc3N3CCN(c4ccccc4)CC32)C1=O (stereo not given),-4.1,–
CN1CCN(c2ccc([N+](=O)[O-])c3no[n+]([O-])c23)CC1,-7.38,–
Cc1ccc(-n2c(O)c(C=NCC3CCCO3)c(=O)[nH]c2=O)c(C)c1 (stereo not given),0,–
CC(C)c1ccc(-n2c(O)c(C=NC(CCS(C)=O)C(=O)O)c(=O)[nH]c2=S)cc1 (stereo not given),-12.3,–

# — PubChem BioAssay AID493185 (National Center for Advancing Translational Sciences (NCATS), 2011)
